Experimental data published in the supplement of paper PMC11006884.
Targets with a hit are over-represented here; the source holds about 6,500 in all. About 2% of all pairs of compound and target were hits. Values without a mark were called inactive.

Compound: COC(=O)C#Cc1ccccc1 [methyl 3-phenylpropiolate]
Test: log2 ratio of iodoacetamide-alkyne labeling of the cysteine site, DMSO over compound (competition); higher = stronger covalent engagement of the cysteine by the compound, active = 1 or more
Settings: 500 µM; treatment time 1 h; system: HEK293T cell lysate
Summary of the method: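 Electrophile (500 µM) or vehicle was added to HEK293T lysate (2 mg/mL) for 1 h at ambient temperature before iodoacetamide alkyne labelling (1 h) and click coupling to sCIP-TMT reagents. After pooling, overnight trypsin digestion at 37 °C, streptavidin enrichment and acid elution, peptides were measured by Orbitrap Eclipse LC-MS/MS with FAIMS and quantified in FragPipe. Each cysteine's log2 competition ratio compares mean control-channel with mean compound-channel reporter intensity, control over compound. Data came from duplicate channels across three replicates, excluding cysteines quantified in only one replicate.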

UniProt Q7Z4Q2, sequence (Q7Z4Q2 whole entry, looked up): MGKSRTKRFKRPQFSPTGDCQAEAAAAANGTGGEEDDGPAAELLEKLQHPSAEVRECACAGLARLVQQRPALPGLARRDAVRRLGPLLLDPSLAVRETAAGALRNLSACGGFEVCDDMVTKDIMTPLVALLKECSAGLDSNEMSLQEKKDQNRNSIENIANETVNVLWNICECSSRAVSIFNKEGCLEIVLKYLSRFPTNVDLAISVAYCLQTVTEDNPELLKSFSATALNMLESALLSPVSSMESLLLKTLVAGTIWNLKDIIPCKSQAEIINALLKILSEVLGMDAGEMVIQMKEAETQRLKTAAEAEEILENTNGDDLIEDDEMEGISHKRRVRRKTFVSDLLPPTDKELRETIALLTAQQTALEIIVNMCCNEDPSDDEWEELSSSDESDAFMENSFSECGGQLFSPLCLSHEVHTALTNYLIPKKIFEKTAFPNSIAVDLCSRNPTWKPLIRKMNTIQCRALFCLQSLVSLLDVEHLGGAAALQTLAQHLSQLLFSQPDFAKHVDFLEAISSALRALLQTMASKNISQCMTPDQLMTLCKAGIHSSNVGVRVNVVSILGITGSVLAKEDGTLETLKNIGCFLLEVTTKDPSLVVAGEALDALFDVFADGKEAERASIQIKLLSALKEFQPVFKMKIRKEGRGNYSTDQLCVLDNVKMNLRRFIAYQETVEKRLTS
UniProt Q96CS3, sequence (Q96CS3 whole entry, looked up): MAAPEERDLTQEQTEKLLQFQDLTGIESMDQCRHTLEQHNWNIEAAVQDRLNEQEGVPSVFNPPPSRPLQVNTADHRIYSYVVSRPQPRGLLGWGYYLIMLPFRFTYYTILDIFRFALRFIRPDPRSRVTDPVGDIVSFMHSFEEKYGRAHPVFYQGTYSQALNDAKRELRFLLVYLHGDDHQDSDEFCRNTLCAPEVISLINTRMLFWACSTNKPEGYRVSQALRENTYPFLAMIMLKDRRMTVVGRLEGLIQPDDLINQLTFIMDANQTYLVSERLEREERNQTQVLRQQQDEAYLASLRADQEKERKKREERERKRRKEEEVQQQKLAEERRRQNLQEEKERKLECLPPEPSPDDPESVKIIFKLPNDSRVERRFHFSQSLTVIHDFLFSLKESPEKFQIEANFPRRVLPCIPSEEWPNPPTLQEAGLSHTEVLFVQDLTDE
UniProt Q8TBM8, sequence (Q8TBM8 whole entry, looked up): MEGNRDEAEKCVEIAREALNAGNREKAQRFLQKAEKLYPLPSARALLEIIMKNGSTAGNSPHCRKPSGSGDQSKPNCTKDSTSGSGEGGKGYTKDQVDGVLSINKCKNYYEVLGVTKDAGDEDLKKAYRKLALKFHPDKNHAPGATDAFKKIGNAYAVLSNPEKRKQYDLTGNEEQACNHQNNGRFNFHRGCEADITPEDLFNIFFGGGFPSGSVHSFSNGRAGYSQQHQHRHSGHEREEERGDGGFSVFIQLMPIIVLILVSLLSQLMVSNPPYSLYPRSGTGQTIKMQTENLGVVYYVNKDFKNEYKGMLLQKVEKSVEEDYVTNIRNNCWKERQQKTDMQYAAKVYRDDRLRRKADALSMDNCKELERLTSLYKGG
UniProt Q8IWV7, sequence (Q8IWV7 whole entry): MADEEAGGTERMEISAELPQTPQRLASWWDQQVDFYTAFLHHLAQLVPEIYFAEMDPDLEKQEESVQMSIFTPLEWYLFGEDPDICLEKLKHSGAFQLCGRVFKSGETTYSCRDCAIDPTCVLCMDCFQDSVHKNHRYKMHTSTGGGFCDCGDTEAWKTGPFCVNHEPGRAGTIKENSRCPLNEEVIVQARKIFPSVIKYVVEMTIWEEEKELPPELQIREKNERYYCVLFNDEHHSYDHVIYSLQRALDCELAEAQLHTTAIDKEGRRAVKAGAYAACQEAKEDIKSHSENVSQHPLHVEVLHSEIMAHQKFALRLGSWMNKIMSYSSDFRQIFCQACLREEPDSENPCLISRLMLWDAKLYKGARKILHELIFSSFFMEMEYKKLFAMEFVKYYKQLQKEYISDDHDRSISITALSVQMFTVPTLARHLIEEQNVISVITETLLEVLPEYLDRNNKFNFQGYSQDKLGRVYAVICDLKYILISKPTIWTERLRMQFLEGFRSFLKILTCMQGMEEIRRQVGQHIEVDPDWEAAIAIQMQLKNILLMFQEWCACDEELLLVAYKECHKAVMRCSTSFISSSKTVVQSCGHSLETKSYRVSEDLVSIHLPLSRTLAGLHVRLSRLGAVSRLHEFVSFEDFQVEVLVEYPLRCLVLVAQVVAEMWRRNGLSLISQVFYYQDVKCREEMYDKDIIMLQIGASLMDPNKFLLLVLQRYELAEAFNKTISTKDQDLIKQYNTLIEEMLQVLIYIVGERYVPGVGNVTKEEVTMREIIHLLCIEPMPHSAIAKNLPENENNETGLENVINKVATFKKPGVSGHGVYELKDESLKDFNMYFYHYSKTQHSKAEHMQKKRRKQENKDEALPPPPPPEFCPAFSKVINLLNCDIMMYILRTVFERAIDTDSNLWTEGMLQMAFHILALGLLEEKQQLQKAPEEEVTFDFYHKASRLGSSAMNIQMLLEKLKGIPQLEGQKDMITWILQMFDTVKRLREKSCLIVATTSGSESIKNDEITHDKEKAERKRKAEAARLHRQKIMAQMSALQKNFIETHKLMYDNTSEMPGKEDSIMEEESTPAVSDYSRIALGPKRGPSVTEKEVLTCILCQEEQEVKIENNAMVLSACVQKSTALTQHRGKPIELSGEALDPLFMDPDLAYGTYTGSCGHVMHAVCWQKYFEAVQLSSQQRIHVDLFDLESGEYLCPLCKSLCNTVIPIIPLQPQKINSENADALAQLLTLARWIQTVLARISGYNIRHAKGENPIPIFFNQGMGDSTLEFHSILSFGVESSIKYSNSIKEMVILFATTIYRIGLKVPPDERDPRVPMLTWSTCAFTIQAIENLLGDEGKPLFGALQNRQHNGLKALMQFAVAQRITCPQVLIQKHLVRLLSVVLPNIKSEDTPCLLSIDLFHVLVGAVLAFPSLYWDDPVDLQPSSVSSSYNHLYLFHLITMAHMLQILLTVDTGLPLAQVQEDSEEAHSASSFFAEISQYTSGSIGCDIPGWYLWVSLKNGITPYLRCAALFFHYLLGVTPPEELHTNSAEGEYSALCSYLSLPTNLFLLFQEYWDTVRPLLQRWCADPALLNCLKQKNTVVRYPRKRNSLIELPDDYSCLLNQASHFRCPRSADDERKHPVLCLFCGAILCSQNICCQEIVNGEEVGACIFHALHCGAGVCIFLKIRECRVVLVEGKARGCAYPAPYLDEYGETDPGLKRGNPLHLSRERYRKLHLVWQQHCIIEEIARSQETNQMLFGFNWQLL
UniProt Q8WUA4, sequence (Q8WUA4 whole entry): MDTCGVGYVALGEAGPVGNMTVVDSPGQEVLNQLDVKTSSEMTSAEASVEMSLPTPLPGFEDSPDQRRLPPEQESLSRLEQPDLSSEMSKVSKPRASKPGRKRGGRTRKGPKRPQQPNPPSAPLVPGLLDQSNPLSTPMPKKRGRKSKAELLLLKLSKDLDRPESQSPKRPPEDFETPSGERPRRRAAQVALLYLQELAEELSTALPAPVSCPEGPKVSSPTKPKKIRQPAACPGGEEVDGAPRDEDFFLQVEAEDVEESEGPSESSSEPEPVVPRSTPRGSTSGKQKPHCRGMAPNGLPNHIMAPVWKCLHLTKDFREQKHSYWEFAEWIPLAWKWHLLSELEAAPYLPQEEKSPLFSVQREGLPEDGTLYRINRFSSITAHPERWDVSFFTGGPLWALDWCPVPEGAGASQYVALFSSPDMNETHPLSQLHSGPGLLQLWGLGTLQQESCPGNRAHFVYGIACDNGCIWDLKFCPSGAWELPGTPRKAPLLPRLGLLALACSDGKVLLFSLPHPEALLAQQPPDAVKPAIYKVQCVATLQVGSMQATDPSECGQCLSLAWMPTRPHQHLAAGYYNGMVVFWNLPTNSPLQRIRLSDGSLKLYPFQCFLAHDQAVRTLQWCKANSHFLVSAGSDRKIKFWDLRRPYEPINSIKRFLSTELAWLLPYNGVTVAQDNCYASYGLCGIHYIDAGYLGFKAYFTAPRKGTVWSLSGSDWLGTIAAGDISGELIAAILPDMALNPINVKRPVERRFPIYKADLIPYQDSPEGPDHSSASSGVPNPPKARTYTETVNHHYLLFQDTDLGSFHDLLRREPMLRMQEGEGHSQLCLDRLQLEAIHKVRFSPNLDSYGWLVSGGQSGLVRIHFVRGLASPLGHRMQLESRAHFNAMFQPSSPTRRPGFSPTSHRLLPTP

Target | log2 ratio of iodoacetamide-alkyne labeling
TMCO6 C57 (UniProt Q96DC7) | 0.394
NEK9 C25 (UniProt Q8TD19) | 1.21 (active)
ARID2 C1549 (UniProt Q68CP9) | 0.434
MMS19 C549 (UniProt Q96T76) | 1.36 (active)
TBRG4 C335 (UniProt Q969Z0) | 0.436
UniProt Q9BSH4_C112 | -0.152
FAF2 C194 (UniProt Q96CS3) | 0.689
UniProt Q7RTV0_C61 | 0.11
UBR1 C1603 (UniProt Q8IWV7) | 0.433
UniProt Q8IX01_C183 | 0.451
PNKP C516 (UniProt Q96T60) | 0.166
INTS1 C1701 (UniProt Q8N201) | -0.0332
VPS13B C2907 (UniProt Q7Z7G8) | 0.889
GTF3C2 C608 (UniProt Q8WUA4) | 0.147
AKAP1 C389 (UniProt Q92667) | 1.15 (active)
UniProt Q6PJG6_C228 | 1.06 (active)
ZNF746 C425 (UniProt Q6NUN9) | 0.385
DNAJB14 C77 (UniProt Q8TBM8) | 1.08 (active)
LPP C468 (UniProt Q93052) | 0.118
AKAP1 C147 (UniProt Q92667) | 1.02 (active)
NEK9 C11 (UniProt Q8TD19) | 1.21 (active)
UniProt Q7Z2T5_C239 | 1.28 (active)
HEATR3 C173 (UniProt Q7Z4Q2) | 0.137
